Compound activity (PubChem)
hgDAF12 agonist: hgDAF-12 agonism, primary luciferase screen. HEK293 GAL4-hgDAF12 UAS-luciferase reporter, agonist luminescence; normalized to butyrate control. activation, % at 6.8 µM. 1.8% of 370,000 active. AID 687014;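 active = activation above a cutoff set at the mean of all screened compounds plus 3 SD, cut at about 10% in these data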
DAX1 inh-1: blocks DAX1 repression of SF-1 activated StAR promoter; inhibition, % at 6.8 µM; 1.1% of 370,000 active; HEK293T StAR-luciferase reporter, SF-1/DAX-1 repression relief;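 active = inhibition above the mean over all tested compounds plus 3 SD, cut at about 3.6% in these data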;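 note: higher inhibition means more luminescence from relief of DAX-1 repression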
hcDAF-12 act: H. contortus DAF-12 activation, primary screen; HEK293 hcDAF-12 lit1-tk-luc reporter, luminescence; 0% DMSO, 100% Δ7-dafachronic acid; activation, % at 6.8 µM; 1.4% of 370,000 active; AID 652067;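 active = activation above the mean of all tested compounds plus 3 SD, cut at about 5.5% in these data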
DAX1 inh-2: inhibitors of human orphan nuclear receptor DAX1 (NR0B1); inhibition, % at 6.75 µM; P51843; HEK293 Gal4-DAX1 luciferase reporter, luminescence; AID 504766; 0.99% of 340,000 active;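 active = inhibition above the mean over all tested compounds plus 3 SD, cut at about 4.2% in these data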;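 note: inhibition shows as a rise in luminescence from relieved DAX1 repression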
Target sequence (P51843 207-470 limits assumed): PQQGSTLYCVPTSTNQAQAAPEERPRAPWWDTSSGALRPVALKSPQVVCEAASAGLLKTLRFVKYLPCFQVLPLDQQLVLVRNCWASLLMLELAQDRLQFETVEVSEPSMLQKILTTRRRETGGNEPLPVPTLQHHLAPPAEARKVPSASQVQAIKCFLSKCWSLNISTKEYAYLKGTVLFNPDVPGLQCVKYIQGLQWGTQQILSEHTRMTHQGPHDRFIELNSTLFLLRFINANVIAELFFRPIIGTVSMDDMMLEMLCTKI
ssDAF-12 act: activates DAF-12 receptor from parasite S. stercoralis; 1% of 370,000 active; AID 652126; HEK293 ssDAF-12/GRIP1 lit1-tk-luc reporter, luminescence; % of 3 µM dafachronic acid response; activation, % at 6.8 µM;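 active = activation above the mean over all tested compounds plus 3 SD, cut at about 0.9% in these data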
Each line names hits and unclear results; the compound was inactive in the other large screens. Only some compounds are listed: those with a hit (about 4.1% of all), similar ones and a draw of the others.

CCN(CC)S(=O)(=O)c1cccc(-c2nc3n(n2)Cc2ccccc2-3)c1	none
CC(C)CN(CCCNC(=O)CN1C(=O)CSc2ccc(S(=O)(=O)N3CCOCC3)cc21)CC(C)C	ssDAF-12 act 0.9
CC(C)COC(=O)N1CCCCC1c1cc(C(=O)Nc2ccccc2)no1 (stereo unspecified)	none (no result: DAX1 inh-2)
c1ccc(CSCc2cn3ccccc3n2)cc1	hgDAF12 agonist 13
O=C1C(C=NCc2ccncc2)=C(O)c2ccccc21	none
COc1ccc(OCC2CN(C3CCCC3)S(=O)(=O)CCO2)cc1 (stereo unspecified)	none (no result: DAX1 inh-2)
CCCNC(=O)Nc1nc2ccccc2s1	hgDAF12 agonist 12.4, DAX1 inh-2 4.4
COc1ccc(-c2nnn3c2Cn2c4ccccc4c(=O)n2[C@@H](C)C3)cc1	none (no result: DAX1 inh-2)
COc1ccc(S(=O)(=O)Nc2cc(Cl)ccc2OC)cc1	ssDAF-12 act 2.7
COc1cccc(-c2nc(NCc3cccnc3)c3ccccc3n2)c1O	hcDAF-12 act 5.9
O=C(NCCCN1CCCC1=O)c1cc(-c2ccc3c(c2)OCO3)nc2ccccc12	ssDAF-12 act 1.0
O=C(Nc1ccc(Cl)cc1)C1C2CCCCC21 (stereo unspecified)	hgDAF12 agonist 12, ssDAF-12 act 1.2
C=CCSc1nnc2nc3[nH]c4c(C)cccc4c3nn12	ssDAF-12 act 0.9
CN(Cc1ccccc1)C(=O)c1cnc(Cc2c[nH]c3ccccc23)c(I)c1	none (no result: DAX1 inh-2)
Nn1c(SCC(=O)Nc2nccs2)nnc1-c1cc(-c2ccc(Cl)cc2)n[nH]1	none (no result: DAX1 inh-2)
Nc1[nH]c(C(=O)c2ccc(Cl)cc2)c(-c2ccc(Br)cc2)c1C(=O)NCCc1c[nH]c2ccccc12	ssDAF-12 act 1.0 (no result: DAX1 inh-2)
C=C(C)CNC(=O)c1ccc2nc(Cc3ccc(OC)cc3)oc2c1	hgDAF12 agonist 13, DAX1 inh-2 6.3
Cc1ccc2c(CN3CCC(C)CC3)cc(=O)oc2c1	hgDAF12 agonist 11
CN(C)S(=O)(=O)c1ccc(C(=O)OCCCN=C2NS(=O)(=O)c3ccccc32)cc1	DAX1 inh-2 4.4
CCOC(=O)c1c(NC(=O)CCS(=O)(=O)c2ccccc2)sc2c1CCN(C(C)C)C2	DAX1 inh-1 4.0
Cc1cc(C)nc(-n2ncc3c2CCCC3=O)n1	DAX1 inh-2 5.4
CCn1c(C)nnc1SCC(=O)Nc1nccs1	none
Nc1c(Cl)ncnc1N/N=C/c1ccnc2ccccc12	none
Cc1nc2ccc(S(=O)(=O)NCC(=O)N3CCc4ccccc43)cc2s1	ssDAF-12 act 0.9
COC(=O)c1c(-c2ccccc2)c[nH]c1C	DAX1 inh-2 4.8
CC1=C2NC(N)=[N+](Cc3ccc4c(c3)OCO4)CC2n2c(=O)n(-c3ccccc3)c(=O)n2C1 (stereo unspecified)	none (no result: DAX1 inh-2)
O=C(Nc1ccccc1F)c1ccc2nc(N3C(=O)CCC3=O)sc2c1	DAX1 inh-2 7.1
C/C(CC(=O)NC(C)(C)C)=N\NC(=O)c1ccccc1N	DAX1 inh-2 4.7
CC(=O)c1c(C)[nH]c(C(=O)OCC(=O)Nc2ccc(C)cc2[N+](=O)[O-])c1C	none
O=C(Nc1ccccc1)Nc1nc2ncccn2c1-c1ccc(F)cc1	none (no result: DAX1 inh-2)
O=c1cc2oc3cc(O)c(O)cc3c(-c3ccccc3[N+](=O)[O-])c-2cc1O	none
Cc1ccc(/C=C/c2nnc(-c3ccc(C)cc3)o2)cc1	none
N/C(=N\OC(=O)Cc1ccccc1[N+](=O)[O-])c1ccccn1	none
O=C(CSc1nc2scc(-c3ccccc3)c2c(=O)[nH]1)N1CCCCC1	DAX1 inh-2 5.6
CCOC(=O)Nc1nc2ccccc2s1	hgDAF12 agonist 11.0
CCOC(=O)c1ccc(Cl)c(NC(=O)c2ccc(-c3ccccc3)cc2)c1	none
Cc1cc(C(=O)CSc2nc3ccc(Cl)cc3[nH]2)c(C)n1C	none
Nc1ccc(OCc2ccccc2)cc1	none
C=CCn1c(Br)nc2c1c(=O)[nH]c(=O)n2C	none
Cc1ccc(S(=O)(=O)Nc2nc(-c3ccccc3)cs2)cc1	none
COc1ccc(NC(=O)Nc2ccc(Br)c(C)c2)cc1	DAX1 inh-2 4.9
C[n+]1cn(/N=C/c2ccccc2)c2ccccc21	hcDAF-12 act 5.8
CCC1(c2ccc(Cl)cc2)NC(=S)N(c2ccccc2)N1 (stereo unspecified)	hcDAF-12 act 5.7
COc1ccc(OC)c(C(=O)N/N=C/c2ccccn2)c1	DAX1 inh-2 4.6
CC1(c2nnnn2Cc2ccccc2)CCCCC(=O)N1Cc1cccs1 (stereo unspecified)	none (no result: DAX1 inh-2)
Cc1ccc(Cn2cc(CN3CC(N4CCN(CCO)CC4)CS3(=O)=O)nn2)cc1 (stereo unspecified)	DAX1 inh-1 4.2 (no result: DAX1 inh-2)
CCOC(=O)CN/C=C(\C#N)c1ccccc1	DAX1 inh-2 5.4
CN(C)/C=C/C(=O)c1ccc2noc(-c3ccc(F)cc3)c2c1	DAX1 inh-2 4.8
Cc1ccccc1CN1CCN(CCCc2ccccc2)C(CCO)C1 (stereo unspecified)	none
CCOc1ccc2nc(NC(=O)CSc3nc(SC)ns3)sc2c1	hcDAF-12 act 6.1
Cc1nc(C)c(-c2csc(Nc3ccc(O)cc3C)n2)s1	none
COc1ccc2c(c1)CC/C(=C/c1ccncc1)C2=O	none (no result: hgDAF12 agonist, DAX1 inh-1, hcDAF-12 act, ssDAF-12 act)
CCc1ccc(C(O)c2ncc(-c3ccccc3F)[nH]2)cc1 (stereo unspecified)	DAX1 inh-1 4.1 (no result: DAX1 inh-2)
CC(=O)c1cccc(OCC(=O)N(CCC2=CCCCC2)c2c(N)n(Cc3ccccc3)c(=O)[nH]c2=O)c1	DAX1 inh-2 4.3
COc1ccc2[nH]cc(C(=O)CN3CCC(C)CC3)c2c1	ssDAF-12 act 1.3
O=C(c1ccc(Cl)c(Cl)c1)c1cnc(Nc2ccccc2)s1	none
COc1ccc(Nc2nc(-c3ccc(OC)cc3)cs2)cc1	hgDAF12 agonist 12
O=C(Nc1c(-c2ccccc2)nc2ncccn12)c1ccc(F)cc1	none (no result: DAX1 inh-2)
CCN(CC(=O)NCc1cccs1)C(=O)c1ccc(S(=O)(=O)Nc2ccccc2)cc1	none
O=S(=O)(O)c1ccc(N=Nc2ccccc2)cc1	none
C=CCOC(=O)Nc1nc(CCNC(=O)OCc2ccccc2)c(C(=O)OC)s1	none (no result: DAX1 inh-2)
C=CCN(C)C(C#CCCCC)c1ccccc1 (stereo unspecified)	none (no result: DAX1 inh-1, DAX1 inh-2)
Cc1cccc(C(=O)NNC(=O)c2ccc(O)cc2)c1	none
Cn1nnc2cc(C(=O)Nc3ccccc3)ccc21	hgDAF12 agonist 11, ssDAF-12 act 0.9
COC(=O)C1C(c2ccccc2)NC(=O)NC1(O)C(F)(F)Cl (stereo unspecified)	DAX1 inh-2 4.7
Cc1occc1C(=O)NNC(=S)Nc1ccccc1C(F)(F)F	hgDAF12 agonist 13
CCn1c(=O)c(C(=O)NNS(=O)(=O)c2ccc(C)cc2)c(O)c2ccccc21	none
O=S(=O)(NCc1nnnn1-c1ccc(F)cc1)c1ccc(F)cc1	none
CSc1nnc(SCC2=NNC(=O)SC2)s1	ssDAF-12 act 0.9
C[C@@H]1CN([C@H](C)CO)C(=O)CCCn2cc(nn2)CO[C@H]1CN(C)C(=O)c1ccncc1	none (no result: DAX1 inh-2)
